Data reported in PubChem BioAssay (NCI).
Several values for one entry are separate records, joined by “and”; a condition that tells them apart may be missing. Equal entries are not always repeated. Compounds without any hit were thinned out: in the full panel of roughly 83,000, 20% have a hit.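 Growth was measured after 48 h exposure to one concentration of compound in 96-well plates. Values under 10 count as active.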 Activity calls are given as the source filed them.

Experiments:
Experiment in all cases: NCI-60 one-dose screen, 48 h (100 = growth as untreated, 0 = no growth, -100 = all killed)
Details in all cases: 10 µM unless noted
SK-MEL-2 melanoma = system: SK-MEL-2 melanoma
EKVX NSCLC = system: EKVX NSCLC
SN12C renal = system: SN12C renal
UO-31 renal = system: UO-31 renal
TK-10 renal = system: TK-10 renal
ACHN renal = system: ACHN renal
A498 renal = system: A498 renal
CCRF-CEM leukemia = system: CCRF-CEM leukemia
MOLT-4 leukemia = system: MOLT-4 leukemia
SR leukemia = system: SR leukemia
OVCAR-8 ovarian = system: OVCAR-8 ovarian
OVCAR-5 ovarian = system: OVCAR-5 ovarian
OVCAR-4 ovarian = system: OVCAR-4 ovarian
SK-OV-3 ovarian = system: SK-OV-3 ovarian
IGROV1 ovarian = system: IGROV1 ovarian
OVCAR-3 ovarian = system: OVCAR-3 ovarian
HS 578T breast = system: HS 578T breast
NCI/ADR-RES ovarian = system: NCI/ADR-RES ovarian
RPMI-8226 leukemia = system: RPMI-8226 leukemia
CAKI-1 renal = system: CAKI-1 renal

Measured: growth

COc1ccc(CCN=Cc2ccc(Cl)cc2)cc1OC
inactive: SK-MEL-2 melanoma 98.4% | EKVX NSCLC 111% | SN12C renal 99.5% | UO-31 renal 83.7% | TK-10 renal 107% | ACHN renal 106% | A498 renal 95.3% | CCRF-CEM leukemia 105% | MOLT-4 leukemia 99.9% | SR leukemia 98.5% | OVCAR-8 ovarian 104% | OVCAR-5 ovarian 119% | OVCAR-4 ovarian 110% | SK-OV-3 ovarian 112% | IGROV1 ovarian 105% | OVCAR-3 ovarian 115% | HS 578T breast 106% | NCI/ADR-RES ovarian 106%

C/C=C(/C(=O)NC(N)=O)C(C)C
inactive: SK-MEL-2 melanoma 109% | EKVX NSCLC 112% | SN12C renal 102% | UO-31 renal 100% | TK-10 renal 117% | ACHN renal 110% | A498 renal 102% | CCRF-CEM leukemia 111% | MOLT-4 leukemia 92.3% | SR leukemia 88.7% | RPMI-8226 leukemia 113% | OVCAR-8 ovarian 96.2% | OVCAR-5 ovarian 116% | OVCAR-4 ovarian 119% | SK-OV-3 ovarian 99.4% | IGROV1 ovarian 114% | OVCAR-3 ovarian 104% | HS 578T breast 107% | NCI/ADR-RES ovarian 107%

O=C(/C=C/C=C/c1ccc2c(c1)OCO2)N1CCCCC1
inactive: SK-MEL-2 melanoma 128% and 57.5% | EKVX NSCLC 78.9% and 95.9% | SN12C renal 97.9% and 100% | UO-31 renal 88.8% and 74.4% | TK-10 renal 157% and 175% | ACHN renal 106% | CAKI-1 renal 92.6% and 106% | A498 renal 92.7% and 83.6% | CCRF-CEM leukemia 109% and 107% | MOLT-4 leukemia 98.3% and 84% | SR leukemia 92.4% and 86% | OVCAR-8 ovarian 101% and 97.4% | OVCAR-5 ovarian 96.4% | OVCAR-4 ovarian 103% and 96.8% | SK-OV-3 ovarian 101% and 102% | OVCAR-3 ovarian 121% and 104% | HS 578T breast 104% and 94.8% | NCI/ADR-RES ovarian 98% and 106%
105% (inactive) and 6.71% (active): IGROV1 ovarian

CCCCOC1NC(=O)NC(=O)C1(F)C(=O)OCC (centres undefined)
inactive: SK-MEL-2 melanoma 97.8% and 101% | EKVX NSCLC 74.8% | SN12C renal 90.2% and 59.9% | UO-31 renal 55.2% and 51.3% | TK-10 renal 65.5% and 71.7% | ACHN renal 82% and 67.4% | A498 renal 78.9% and 112% | CCRF-CEM leukemia 72.6% | MOLT-4 leukemia 92% and 65.2% | SR leukemia 37.9% | RPMI-8226 leukemia 71.8% and 53.1% | OVCAR-8 ovarian 89.6% and 66.6% | OVCAR-5 ovarian 96.5% and 91.9% | OVCAR-4 ovarian 98.9% and 75.8% | SK-OV-3 ovarian 91.7% and 81.6% | IGROV1 ovarian 103% and 87.6% | OVCAR-3 ovarian 77.3% and 65.7% | NCI/ADR-RES ovarian 93.7% and 77.1%

COC(=O)c1cc(C(=O)OC)cc([N+](=O)[O-])c1
inactive: SK-MEL-2 melanoma 109% | EKVX NSCLC 105% | SN12C renal 111% | UO-31 renal 83.6% | TK-10 renal 110% | ACHN renal 106% | A498 renal 93.8% | CCRF-CEM leukemia 102% | MOLT-4 leukemia 71% | SR leukemia 74.7% | RPMI-8226 leukemia 93.8% | OVCAR-8 ovarian 93.5% | OVCAR-5 ovarian 106% | OVCAR-4 ovarian 106% | SK-OV-3 ovarian 98.5% | IGROV1 ovarian 118% | OVCAR-3 ovarian 120% | HS 578T breast 103% | NCI/ADR-RES ovarian 115%

CC1(C)CC(=O)NC1=O
inactive: SK-MEL-2 melanoma 99.2% | EKVX NSCLC 103% | SN12C renal 101% | UO-31 renal 87.1% | TK-10 renal 91.8% | ACHN renal 98.2% | A498 renal 81.5% | CCRF-CEM leukemia 95.6% | MOLT-4 leukemia 107% | SR leukemia 95.9% | OVCAR-8 ovarian 98.9% | OVCAR-5 ovarian 94.8% | OVCAR-4 ovarian 102% | SK-OV-3 ovarian 104% | IGROV1 ovarian 110% | OVCAR-3 ovarian 103% | HS 578T breast 112%

CCN(C)c1ccccc1
inactive: SK-MEL-2 melanoma 104% | EKVX NSCLC 87.5% | SN12C renal 96.7% | UO-31 renal 72.6% | TK-10 renal 107% | ACHN renal 103% | A498 renal 99.6% | CCRF-CEM leukemia 103% | MOLT-4 leukemia 88.2% | SR leukemia 93.3% | RPMI-8226 leukemia 104% | OVCAR-8 ovarian 98.2% | OVCAR-5 ovarian 115% | OVCAR-4 ovarian 109% | SK-OV-3 ovarian 89.6% | IGROV1 ovarian 113% | OVCAR-3 ovarian 108% | HS 578T breast 96.2% | NCI/ADR-RES ovarian 97.3%
